Unmarked numbers belong to inactive results. Records with an inconclusive call do not appear. Active and inactive are the calls of the source. Calls come from the whole dose curve; as a rule, active = well fitted curve in the direction sought with a large enough effect; inconclusive = small, poorly fitted or top-dose-only effect, or another doubt; inactive = no such curve, though single readings can be large; an effect the other way counts as inactive or inconclusive.
Test system: Nanoluciferase (engineered Oplophorus gracilirostris luciferase)
Experiment: Primary Nanoluciferase (NLuc) qHTS assay for identification of artifact compounds. (AID 1845222);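 note: 0% = DMSO and -100% = no enzyme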
Details: NLuc-conditioned medium, Nano-Glo luminescence, 5 min; series mostly up to 54.1 µM; activity, negative = inhibition: at the top concentration
Outline: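 Diluted conditioned medium from NLuc-expressing S16 cells treated with compounds for 15 min at room temperature, then Nano-Glo substrate added; luminescence read after 5 min. Percent inhibition versus no-enzyme and DMSO controls fitted to 4-parameter Hill equation.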

| SMILES | activity, negative = inhibition |
| --- | --- |
| C=C1C(=O)O[C@H]2CC(=C)[C@H]3CC[C@@](C)(O)[C@@H]3CC12 (stereo partly specified) | -20.7% |
| CC(=O)OC1CCC2(C)C(CCC3(C)C2CC=C2C4C(C)C(C)CCC4(C)CCC23C)C1(C)C(=O)O (stereo unspecified) | 2.58% [at 25.7 µM] |
| COc1ccccc1C(=O)Nc1cccc(NC(=O)c2cccc(C)c2)c1 | -4.18% |
| Nc1nc2c(cnn2CCCc2ccc(O)cc2)c2nc(-c3ccco3)nn12 | -1.39% |
| CC(C)S(=O)(=O)NC[C@@H]1CC(c2ccc(N3CCCC3)c(F)c2)=NO1 | -2.75% |
| Cc1ccc(O)cc1Nc1ccnc(Nc2cccc(C(N)=O)c2)n1 | 1.12% |
| O=C(O)c1cccc(-c2ccc(-c3cn(C(=O)N4CCCCC4Cc4ccccc4)nn3)cc2)c1 (stereo unspecified) | -2.6% |
| COc1cc2c(cc1O)C1(Cc3ccc4c(c3C1O)OCO4)[N+](C)([O-])CC2 (stereo unspecified) | -7.8% |
| c1ccc(-c2cnn3cc(-c4ccc(OCCN5CCOCC5)cc4)cnc23)cc1 | -0.0684% |
| CC(C)Nc1nc(Nc2ccccc2)nc(-c2ccccc2)n1 | -17.4% |
| CNc1nc(Nc2ccc(C(=O)N3CCOCC3)cc2OC)nc2[nH]cc(Cl)c12 | -9% |
| CN1CC2CN(c3ccc4oc5ccccc5c(=O)c4c3)CC2C1 (stereo unspecified) | -14.7% [at 25.7 µM] |
| COC1CCN(c2cccc(-c3cc(NC(C)=O)nc(-n4nc(C)cc4C)n3)n2)CC1 | 2.14% |
| O=C(Nc1ccc2[nH]nc(-c3ccncc3)c2c1)[C@@H]1CCN(CC(=O)N2CCN(c3ccc(-c4ncccn4)cc3)CC2)C1 | 0.927% |
| CC1(C)Oc2ncnc(N)c2N=C1c1ccc(C23CCC(CC(=O)O)(CC2)CC3)cc1 | -0.922% |
| NCC1CCN(c2nccc(-c3ccc4ccccc4c3)n2)CC1 | 2.91% |
| C=C1C(=O)O[C@@H]2/C=C(\CO)CC/C=C(/C=O)C[C@H](O)[C@@H]12 | 1.23% |
| C=C1C(=O)OC[C@@H]1C/C=C(\C)CC1CC(C)C(=O)O1 (stereo partly specified) | -14.7% |
| COc1ccccc1-c1ccc(-c2cn(C(=O)N3CCCCC3Cc3ccccc3)nn2)cc1 (stereo unspecified) | 0% |

| SMILES | activity, negative = inhibition |
| --- | --- |
| O=C(Nc1ccc(Cl)cc1)Nc1cccc(-c2cccc(N3CCCC3)n2)c1 | 0% |
| CC(C)(C)c1ccc(C(=O)Nc2cn3cc(-n4ccnc4)ccc3n2)cc1 | 1.81% |
| C/C(=N\N=C(N)N)c1cc(NC(=O)CCCCCCCCC(=O)Nc2cc(/C(C)=N/N=C(N)N)cc(/C(C)=N/N=C(N)N)c2)cc(/C(C)=N/N=C(N)N)c1 | -9.63% |
| O=C(Nc1nnc(-c2ccc3c(c2)OCCO3)o1)C1CCCCC1 | -0.617% |
| O=C(Nc1ccccc1C(=O)Nc1ccc(CCO)cc1)c1ccc([N+](=O)[O-])cc1 | -1.86% |
| CCCCC1CCN(CCCN2C(=O)CCc3ccccc32)CC1 | -10.7% |
| CCc1ccc(-c2nc(CSCC(=O)NCCc3ccccc3)c(C)o2)cc1 | -11.9% |
| CC1(C)CCC(C)(C)c2cc(C#Cc3ccc(C(=O)O)cc3)ccc21 | -4.57% |
| CC(C)c1ccc(-c2cc(=O)c3ccccc3o2)cc1 | -13.5% |
| O=C(Nc1nc2ccc([N+](=O)[O-])cc2s1)C1CCCCC1 | -7.15% |
| O=C(Nc1ccc(-c2ccc(Cl)c(Cl)c2)cc1)C1=C(O)c2ccccc2S(=O)(=O)N1 | -18.5% |
| Cc1cc(C(C)Nc2ccccc2C(=O)O)c2nc(N3CCOCC3)cc(=O)n2c1 (stereo unspecified) | -19.7% |
| CCCN1CCC=C(c2cc(-c3ccc(C)cc3)no2)C1 | 2.46% |
| CCOC(=O)c1csc(Nc2ccc(Cl)cc2)n1 | -4.73% |
| CC#C[C@@H](CC(=O)O)c1ccc(OCc2cccc(-c3ccc(C(F)(F)F)cc3)c2)cc1 | 1.8% |
| CN(C)c1ccc(NC(=O)NS(=O)(=O)c2ccc(Cl)cc2)cc1 | -21.5% |
| CN(C)Cc1ccc(-c2cnn3c(-c4cccc(NC(=O)c5cccc(C(F)(F)F)c5)c4)ccnc23)cc1 | -5.7% |
| Cc1cc(C(=O)Nc2cc(Nc3ccc4c(/C=C/c5ccccn5)n[nH]c4c3)ccc2F)n(C)n1 | -0.91% |

Test system: not listed separately
Experiment: Primary redox qHTS assay for identification of artifact compounds. (AID 1845223); note: potency is the fitted concentration of half-maximal effect;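 for redox activity (% of DA3003): 0% = DMSO and 100% = reference compound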
Details: Amplex Red/HRP redox cycling with DTT, fluorescence; series mostly up to 53.8 µM; redox activity (% of DA3003): at the top concentration
Outline: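 Amplex Red (25 uM) and HRP (250 mU/mL) in HBSS, with compounds for 15 min, then 250 uM DTT for 30 min, room temperature, dark. Fluorescence 525/598 nm read; normalized to DMSO and 10 uM DA3003; Hill fit.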

| SMILES | redox activity (% of DA3003) | Potency |
| --- | --- | --- |
| C=C1C(=O)O[C@H]2CC(=C)[C@H]3CC[C@@](C)(O)[C@@H]3CC12 (stereo partly specified) | -0.563% |  |
| CC(=O)OC1CCC2(C)C(CCC3(C)C2CC=C2C4C(C)C(C)CCC4(C)CCC23C)C1(C)C(=O)O (stereo unspecified) | -1.87% [at 25.6 µM] |  |
| CC1=C(C(=O)OC2CCCCC2)C(c2ccc([N+](=O)[O-])cc2)C2=C(CC(C)(C)CC2=O)N1 (stereo unspecified) |  | 2120 nM (active) |
| COc1ccccc1C(=O)Nc1cccc(NC(=O)c2cccc(C)c2)c1 | 4.97% |  |
| Nc1nc2c(cnn2CCCc2ccc(O)cc2)c2nc(-c3ccco3)nn12 | -4.85% |  |
| CC(C)S(=O)(=O)NC[C@@H]1CC(c2ccc(N3CCCC3)c(F)c2)=NO1 | 15% |  |
| Cc1ccc(O)cc1Nc1ccnc(Nc2cccc(C(N)=O)c2)n1 | -3.12% |  |
| O=C(O)c1cccc(-c2ccc(-c3cn(C(=O)N4CCCCC4Cc4ccccc4)nn3)cc2)c1 (stereo unspecified) | 10.7% |  |
| CC(C)Nc1nc(Nc2ccccc2)nc(-c2ccccc2)n1 | -0.0331% |  |
| CNc1nc(Nc2ccc(C(=O)N3CCOCC3)cc2OC)nc2[nH]cc(Cl)c12 | 4.12% |  |
| CN1CC2CN(c3ccc4oc5ccccc5c(=O)c4c3)CC2C1 (stereo unspecified) | 19.3% [at 25.6 µM] |  |
| COC1CCN(c2cccc(-c3cc(NC(C)=O)nc(-n4nc(C)cc4C)n3)n2)CC1 | 13% |  |
| O=C(Nc1ccc2[nH]nc(-c3ccncc3)c2c1)[C@@H]1CCN(CC(=O)N2CCN(c3ccc(-c4ncccn4)cc3)CC2)C1 | 13.9% |  |
| CC1(C)Oc2ncnc(N)c2N=C1c1ccc(C23CCC(CC(=O)O)(CC2)CC3)cc1 | 5% |  |
| NCC1CCN(c2nccc(-c3ccc4ccccc4c3)n2)CC1 | 17.2% |  |
| O=C1Cc2c([nH]c3ccc(Br)cc23)-c2ncccc2N1 | 0.738% |  |
| C=C1C(=O)O[C@@H]2/C=C(\CO)CC/C=C(/C=O)C[C@H](O)[C@@H]12 | 2.42% |  |

| SMILES | redox activity (% of DA3003) | Potency |
| --- | --- | --- |
| COc1ccccc1-c1ccc(-c2cn(C(=O)N3CCCCC3Cc3ccccc3)nn2)cc1 (stereo unspecified) | -1.37% |  |
| O=C(Nc1ccc(Cl)cc1)Nc1cccc(-c2cccc(N3CCCC3)n2)c1 | -2.26% |  |
| CC(C)(C)c1ccc(C(=O)Nc2cn3cc(-n4ccnc4)ccc3n2)cc1 | -7.85% |  |
| O=C(Nc1nnc(-c2ccc3c(c2)OCCO3)o1)C1CCCCC1 | -0.647% |  |
| O=C(Nc1ccccc1C(=O)Nc1ccc(CCO)cc1)c1ccc([N+](=O)[O-])cc1 | -10.4% |  |
| CCCCC1CCN(CCCN2C(=O)CCc3ccccc32)CC1 | -0.426% |  |
| CCc1ccc(-c2nc(CSCC(=O)NCCc3ccccc3)c(C)o2)cc1 | 4.42% |  |
| CC1(C)CCC(C)(C)c2cc(C#Cc3ccc(C(=O)O)cc3)ccc21 | -5.47% |  |
| CC(C)c1ccc(-c2cc(=O)c3ccccc3o2)cc1 | -0.765% |  |
| O=C(Nc1nc2ccc([N+](=O)[O-])cc2s1)C1CCCCC1 | -5.57% |  |
| O=C(Nc1ccc(-c2ccc(Cl)c(Cl)c2)cc1)C1=C(O)c2ccccc2S(=O)(=O)N1 | 9.54% |  |
| CCCN1CCC=C(c2cc(-c3ccc(C)cc3)no2)C1 | 19.4% |  |
| CCOC(=O)c1csc(Nc2ccc(Cl)cc2)n1 | -5.25% |  |
| CC#C[C@@H](CC(=O)O)c1ccc(OCc2cccc(-c3ccc(C(F)(F)F)cc3)c2)cc1 | -0.197% |  |
| CN(C)c1ccc(NC(=O)NS(=O)(=O)c2ccc(Cl)cc2)cc1 |  | 3360 nM (active) |
| CN(C)Cc1ccc(-c2cnn3c(-c4cccc(NC(=O)c5cccc(C(F)(F)F)c5)c4)ccnc23)cc1 | -2.31% |  |
| Cc1cc(C(=O)Nc2cc(Nc3ccc4c(/C=C/c5ccccn5)n[nH]c4c3)ccc2F)n(C)n1 | -2% |  |

Source: PubChem BioAssay (NCATS)
